# What was measured:
# Assay in all cases: PBM binding z-score (relative to random genomic background probes); higher = stronger binding; sequences stand for … in GC…GCGATTGACAGCGTAGAATGAAGG
# [1] = test system: FXR:RXRa (NR concentration 270 nM, RXRa partner concentration 90 nM)
# Outline: (§1)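 Binding z-scores were set against random background probes. The data came from custom Agilent 4×180K protein-binding microarrays carrying double-stranded probes with 34-nt variable regions, incubated 1 h with ligand-free nuclear receptor dimers. Partner-specific antibodies detected binding, and scanned fluorescence was regression-normalized.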
# [2] = test system: LXRa:RXRa (NR concentration 270 nM, RXRa partner concentration 90 nM)
# Outline: as §1
# [3] = test system: LXRa homodimer (NR concentration 270 nM)
# Outline: as §1
# [4] = test system: LXRb:RXRa (NR concentration 270 nM, RXRa partner concentration 90 nM)
# Outline: as §1
# [5] = test system: LXRb homodimer (NR concentration 270 nM)
# Outline: as §1
# [6] = test system: PPARa:RXRa (NR concentration 270 nM, RXRa partner concentration 90 nM)
# Outline: as §1
# [7] = test system: PPARg:RXRa (NR concentration 180 nM, RXRa partner concentration 90 nM)
# Outline: as §1
# [8] = test system: PPARg:RXRa 270nM:90nM, anti-RXR (NR concentration 270 nM, RXRa partner concentration 90 nM)
# Outline: as §1
# [9] = test system: PPARg:RXRa 30nM:10nM, anti-RXR (NR concentration 30 nM, RXRa partner concentration 10 nM)
# Outline: as §1
# [10] = test system: PPARg:RXRa 90nM:30nM, anti-RXR (NR concentration 90 nM, RXRa partner concentration 30 nM)
# Outline: as §1
# [11] = test system: PPARg:RXRa DBDmut IVT, anti-RXR (DBD mutation: RXRa K156A/R161A, NR concentration 270 nM, RXRa partner concentration 90 nM)
# Outline: as §1
# [12] = test system: PPARg:RXRa IVT, anti-PPARg (NR concentration 270 nM, RXRa partner concentration 90 nM)
# Outline: as §1
# [13] = test system: PPARg DBDmut:RXRa IVT, anti-PPARg (DBD mutation: PPARg1 K132A/R137A, NR concentration 270 nM, RXRa partner concentration 90 nM)
# Outline: as §1
# [14] = test system: PPARg DBDmut IVT, anti-PPARg (DBD mutation: PPARg1 K132A/R137A, NR concentration 270 nM)
# Outline: as §1
# [15] = test system: PPARg homodimer (NR concentration 180 nM)
# Outline: as §1
# [16] = test system: PXR:RXRa (NR concentration 270 nM, RXRa partner concentration 90 nM)
# Outline: as §1
# [17] = test system: PXR homodimer (NR concentration 270 nM)
# Outline: as §1
# [18] = test system: RARa:RXR (NR concentration 270 nM, RXRa partner concentration 90 nM)
# Outline: as §1
# [19] = test system: RARa homodimer (NR concentration 270 nM)
# Outline: as §1
# [20] = test system: RARb:RXRa (NR concentration 270 nM, RXRa partner concentration 90 nM)
# Outline: as §1
Sequence,PBM binding z-score [1],PBM binding z-score [2],PBM binding z-score [3],PBM binding z-score [4],PBM binding z-score [5],PBM binding z-score [6],PBM binding z-score [7],PBM binding z-score [8],PBM binding z-score [9],PBM binding z-score [10],PBM binding z-score [11],PBM binding z-score [12],PBM binding z-score [13],PBM binding z-score [14],PBM binding z-score [15],PBM binding z-score [16],PBM binding z-score [17],PBM binding z-score [18],PBM binding z-score [19],PBM binding z-score [20]
ACAGACAGGTGATGAAGGCAACTCAGGCTATCAT,-0.379,-0.449,-0.41,-0.706,-0.333,-0.357,0.764,-0.331,-0.116,-0.446,-0.272,-0.316,0.175,-1.07,-0.119,-0.469,-0.142,0.0224,0.0844,0.0179
ATCGAAAGGTGGTGAGGTGAGTATACAGAAAGGC,0.483,0.31,0.284,0.389,0.161,0.744,0.668,0.261,0.347,0.438,-0.246,0.807,0.968,1.51,0.911,0.257,0.574,0.614,0.646,0.849
CAAACTAGGTCACAGAAGTCAAAGTCCGTGCGTA,4.23,3.17,0.883,2.77,0.529,5.49,8.96,7.26,5.36,6.93,8.28,9.03,4.57,2.37,2.34,2.34,0.405,3.34,0.949,4.35
CCTTACGGGTCACTGACGGGTTATAGCATTTGGA,5.28,3.6,0.0563,3.42,0.119,4.67,4.31,4.28,1.63,2.74,2.64,3.56,0.267,0.298,3.14,3.66,-0.038,4.82,0.976,4.04
CCGACTGGGGCGAGGTTACCATAACGCACAGCCA,0.344,0.809,-0.212,0.84,-0.662,1.49,1.16,1.05,-0.243,0.417,0.314,0.726,-1.05,-1.46,0.254,0.372,-0.517,1.1,-0.00275,0.965
ATCTCTAGGTAACAGGTTCAGTGAAAGAGAGGAC,0.507,0.677,0.529,0.67,1.09,1.8,2.61,2.9,1.5,2.78,3.85,3.15,1.83,1.35,1.4,0.871,1.43,0.854,0.973,0.893
CCTTACTGGTCACTCCAGGTTATAGCATCGGAGT,0.959,4.64,1.95,1.39,0.798,0.503,0.265,0.0704,0.0345,0.0913,0.949,1.07,0.287,0.23,0.774,0.989,0.586,0.883,1.05,1.53
CGAACTAGGGCATGAGTTGATAGCAAATGCCGAT,-0.0776,-0.357,-0.246,-0.279,-0.828,2.34,4.14,4.13,2.03,3.43,7.01,6.1,1.05,0.0296,-0.00514,-0.191,-0.257,0.155,-0.133,1.12
TAGCCTAGGTGAGATCGGGCCAGTATACGCTATA,-0.31,-0.533,-0.692,-0.901,-0.702,-0.453,0.201,-0.291,-0.335,-0.319,0.128,1.07,-0.934,-1.25,-0.915,-0.281,-0.98,0.347,-1.23,-0.0511
TCTCGGAGGACACGAAAGGACAGAGCTCGACATC,0.793,0.0695,-0.281,-0.358,-0.815,-0.148,0.542,0.751,1.85,1.34,1.47,0.125,-0.295,-0.96,-0.288,-0.168,-0.334,0.0232,-0.282,2.03
TCTAGTTGGTCACGGAGGTCTCACACGACGGGTA,0.555,0.613,0.0269,0.437,-0.332,1.16,0.78,1.99,2.94,2.55,2.19,2.67,0.65,1.23,1.03,0.478,-0.307,0.619,-0.249,1.91
TCTTGTAGATCAAAGGTTCAGAAAGCCGAAGCCT,0.694,0.971,0.565,0.863,0.0761,2.17,3.23,5.21,4.26,5.21,1.88,1.55,0.156,0.203,0.638,0.73,-0.103,1.13,-0.254,0.898
ATCACTAGGTAAAAGTTCAGTGAATCCCGAGGAT,0.841,1.47,1.23,0.945,0.59,4.85,8.25,8.67,7.65,9.23,3.38,4.52,1.04,1.36,1.02,2.08,1.55,1.9,1.02,2.49

# From the supplement of paper PMC6555819
